# What was measured:
# [1] = molecular target: 5'-AMP-activated protein kinase catalytic subunit alpha-2 (Homo sapiens) (UniProt P54646); settings: at 1 µM
# [2] = molecular target: T1, NUAK family SNF1-like kinase 1 (Homo sapiens) (UniProt O60285); settings: at 0.1 µM
# T1 sequence (whole entry): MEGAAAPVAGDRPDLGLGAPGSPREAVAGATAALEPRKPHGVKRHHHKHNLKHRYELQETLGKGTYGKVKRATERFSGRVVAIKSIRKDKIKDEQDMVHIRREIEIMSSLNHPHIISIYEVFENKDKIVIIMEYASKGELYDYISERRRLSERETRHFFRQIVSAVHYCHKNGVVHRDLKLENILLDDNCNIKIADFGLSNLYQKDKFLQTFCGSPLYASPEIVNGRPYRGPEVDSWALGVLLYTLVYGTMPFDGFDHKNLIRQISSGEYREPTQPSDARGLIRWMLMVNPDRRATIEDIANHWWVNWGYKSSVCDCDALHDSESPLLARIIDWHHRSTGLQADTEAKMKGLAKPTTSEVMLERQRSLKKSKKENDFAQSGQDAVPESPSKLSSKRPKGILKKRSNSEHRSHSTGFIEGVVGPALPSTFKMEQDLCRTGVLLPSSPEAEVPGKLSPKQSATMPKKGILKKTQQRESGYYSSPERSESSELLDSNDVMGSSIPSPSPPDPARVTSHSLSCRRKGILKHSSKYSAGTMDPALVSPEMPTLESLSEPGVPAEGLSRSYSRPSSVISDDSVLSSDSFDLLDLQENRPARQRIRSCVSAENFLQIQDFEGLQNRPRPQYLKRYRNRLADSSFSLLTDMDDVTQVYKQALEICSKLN
# [3] = molecular target: T1, NUAK family SNF1-like kinase 1 (Homo sapiens); settings: at 1 µM
# [4] = molecular target: T2, Serine/threonine-protein kinase BRSK1 (Homo sapiens) (UniProt Q8TDC3); settings: at 0.1 µM
# T2 sequence (whole entry): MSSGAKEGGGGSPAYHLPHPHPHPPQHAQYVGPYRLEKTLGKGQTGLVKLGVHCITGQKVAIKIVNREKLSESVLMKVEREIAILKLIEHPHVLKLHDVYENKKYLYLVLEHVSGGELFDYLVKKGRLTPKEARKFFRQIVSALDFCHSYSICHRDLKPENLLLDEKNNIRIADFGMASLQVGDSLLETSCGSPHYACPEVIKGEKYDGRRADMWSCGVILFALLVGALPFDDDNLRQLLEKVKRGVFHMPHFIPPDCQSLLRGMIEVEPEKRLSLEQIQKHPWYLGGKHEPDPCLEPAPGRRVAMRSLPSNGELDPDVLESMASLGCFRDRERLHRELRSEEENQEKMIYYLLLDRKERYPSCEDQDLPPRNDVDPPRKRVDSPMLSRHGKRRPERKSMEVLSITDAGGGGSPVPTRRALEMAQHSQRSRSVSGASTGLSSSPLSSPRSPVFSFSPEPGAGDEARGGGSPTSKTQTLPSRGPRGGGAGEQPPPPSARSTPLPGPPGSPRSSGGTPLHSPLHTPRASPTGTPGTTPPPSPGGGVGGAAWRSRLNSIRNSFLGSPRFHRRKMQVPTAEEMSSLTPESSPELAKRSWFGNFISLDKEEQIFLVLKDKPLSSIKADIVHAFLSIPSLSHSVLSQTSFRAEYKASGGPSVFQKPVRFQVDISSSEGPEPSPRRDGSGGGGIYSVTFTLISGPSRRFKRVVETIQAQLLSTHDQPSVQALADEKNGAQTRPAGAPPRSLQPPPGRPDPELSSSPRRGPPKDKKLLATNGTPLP
# [5] = molecular target: T2, Serine/threonine-protein kinase BRSK1 (Homo sapiens); settings: at 1 µM
# [6] = molecular target: T3, Serine/threonine-protein kinase BRSK2 (Homo sapiens) (UniProt Q8IWQ3); settings: at 0.1 µM
# T3 sequence (whole entry): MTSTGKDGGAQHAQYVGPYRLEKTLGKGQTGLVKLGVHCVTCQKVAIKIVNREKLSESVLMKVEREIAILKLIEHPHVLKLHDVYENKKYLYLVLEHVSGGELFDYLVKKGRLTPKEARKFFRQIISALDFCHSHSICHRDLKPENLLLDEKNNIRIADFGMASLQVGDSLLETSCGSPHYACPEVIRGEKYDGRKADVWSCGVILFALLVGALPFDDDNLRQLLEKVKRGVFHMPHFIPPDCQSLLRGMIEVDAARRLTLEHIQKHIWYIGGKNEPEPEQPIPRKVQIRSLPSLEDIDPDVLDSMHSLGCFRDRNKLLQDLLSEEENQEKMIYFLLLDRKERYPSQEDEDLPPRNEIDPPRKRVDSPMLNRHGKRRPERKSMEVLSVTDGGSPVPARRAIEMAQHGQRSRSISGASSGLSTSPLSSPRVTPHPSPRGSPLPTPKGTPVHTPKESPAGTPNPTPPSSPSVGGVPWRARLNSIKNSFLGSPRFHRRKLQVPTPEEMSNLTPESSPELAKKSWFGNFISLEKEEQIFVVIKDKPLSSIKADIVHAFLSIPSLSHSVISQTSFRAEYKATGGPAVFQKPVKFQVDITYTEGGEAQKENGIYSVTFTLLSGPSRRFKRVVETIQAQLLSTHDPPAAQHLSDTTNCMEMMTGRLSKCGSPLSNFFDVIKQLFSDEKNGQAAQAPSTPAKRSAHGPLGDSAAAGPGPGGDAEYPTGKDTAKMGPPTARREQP
# [7] = molecular target: T3, Serine/threonine-protein kinase BRSK2 (Homo sapiens); settings: at 1 µM
# [8] = molecular target: Calcium/calmodulin-dependent protein kinase type 1D (Homo sapiens) (UniProt Q8IU85); settings: at 0.1 µM
# Chain of Calcium/calmodulin-dependent protein kinase type 1D (Homo sapiens) (Q8IU85 whole entry, looked up): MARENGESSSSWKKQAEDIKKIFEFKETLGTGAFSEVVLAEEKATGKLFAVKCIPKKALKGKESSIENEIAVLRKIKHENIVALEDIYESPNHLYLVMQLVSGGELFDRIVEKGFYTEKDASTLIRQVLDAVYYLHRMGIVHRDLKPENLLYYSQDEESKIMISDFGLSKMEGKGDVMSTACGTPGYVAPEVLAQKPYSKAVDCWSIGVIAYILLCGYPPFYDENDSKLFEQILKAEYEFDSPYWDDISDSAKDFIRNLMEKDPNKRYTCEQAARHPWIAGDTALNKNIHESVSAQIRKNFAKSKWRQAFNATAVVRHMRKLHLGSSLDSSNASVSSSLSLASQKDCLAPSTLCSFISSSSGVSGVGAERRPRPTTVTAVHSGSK
# [9] = molecular target: Calcium/calmodulin-dependent protein kinase type 1D (Homo sapiens) (UniProt Q8IU85); settings: at 1 µM
# [10] = molecular target: Calcium/calmodulin-dependent protein kinase type II subunit alpha (Homo sapiens) (UniProt Q9UQM7); settings: at 0.1 µM
# Chain of Calcium/calmodulin-dependent protein kinase type II subunit alpha (Homo sapiens) (Q9UQM7 whole entry): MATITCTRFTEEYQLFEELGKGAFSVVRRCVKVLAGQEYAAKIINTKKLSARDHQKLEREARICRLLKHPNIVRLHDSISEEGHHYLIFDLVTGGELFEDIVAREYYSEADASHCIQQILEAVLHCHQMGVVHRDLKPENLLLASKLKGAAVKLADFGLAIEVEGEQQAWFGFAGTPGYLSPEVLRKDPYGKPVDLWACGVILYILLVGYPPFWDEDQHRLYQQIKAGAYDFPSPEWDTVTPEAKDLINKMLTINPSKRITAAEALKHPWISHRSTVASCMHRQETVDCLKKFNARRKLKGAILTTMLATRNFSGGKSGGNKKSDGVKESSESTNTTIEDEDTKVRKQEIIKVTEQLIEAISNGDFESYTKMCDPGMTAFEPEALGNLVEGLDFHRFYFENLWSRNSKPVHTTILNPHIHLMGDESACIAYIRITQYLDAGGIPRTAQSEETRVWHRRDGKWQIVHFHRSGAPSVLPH
# [11] = molecular target: Calcium/calmodulin-dependent protein kinase type II subunit alpha (Homo sapiens) (UniProt Q9UQM7); settings: at 1 µM
# [12] = molecular target: Calcium/calmodulin-dependent protein kinase type II subunit delta (Homo sapiens) (UniProt Q13557); settings: at 0.1 µM
# Chain of Calcium/calmodulin-dependent protein kinase type II subunit delta (Homo sapiens) (Q13557 whole entry): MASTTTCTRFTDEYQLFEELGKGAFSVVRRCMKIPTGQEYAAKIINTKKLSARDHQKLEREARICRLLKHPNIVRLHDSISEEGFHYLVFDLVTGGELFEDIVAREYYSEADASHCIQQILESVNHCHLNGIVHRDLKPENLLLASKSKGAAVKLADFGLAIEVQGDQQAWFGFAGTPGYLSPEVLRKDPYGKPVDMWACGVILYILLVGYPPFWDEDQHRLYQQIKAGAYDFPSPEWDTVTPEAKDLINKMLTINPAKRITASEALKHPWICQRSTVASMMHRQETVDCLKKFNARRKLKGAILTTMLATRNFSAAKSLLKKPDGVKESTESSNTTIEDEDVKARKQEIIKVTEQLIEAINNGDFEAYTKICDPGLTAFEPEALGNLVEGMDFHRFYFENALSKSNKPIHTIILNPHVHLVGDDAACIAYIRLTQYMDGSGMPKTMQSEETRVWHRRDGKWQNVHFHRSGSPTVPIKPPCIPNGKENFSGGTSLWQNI
# [13] = molecular target: Calcium/calmodulin-dependent protein kinase type II subunit delta (Homo sapiens) (UniProt Q13557); settings: at 1 µM
# [14] = molecular target: T4, Calcium/calmodulin-dependent protein kinase type IV (Homo sapiens) (UniProt Q16566); settings: at 0.1 µM
# T4 sequence (whole entry): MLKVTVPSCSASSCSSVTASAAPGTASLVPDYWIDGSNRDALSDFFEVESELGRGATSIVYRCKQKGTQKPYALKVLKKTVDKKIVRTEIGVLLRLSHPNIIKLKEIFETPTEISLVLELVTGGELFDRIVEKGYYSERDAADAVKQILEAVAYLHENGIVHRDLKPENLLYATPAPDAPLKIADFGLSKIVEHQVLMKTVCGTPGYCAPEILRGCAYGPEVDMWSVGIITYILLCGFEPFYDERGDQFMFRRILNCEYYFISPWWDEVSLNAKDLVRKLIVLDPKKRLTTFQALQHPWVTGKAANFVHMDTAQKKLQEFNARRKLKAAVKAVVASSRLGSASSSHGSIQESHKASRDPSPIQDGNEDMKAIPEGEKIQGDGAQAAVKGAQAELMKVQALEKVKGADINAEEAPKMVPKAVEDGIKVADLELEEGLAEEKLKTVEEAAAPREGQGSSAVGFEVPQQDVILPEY
# [15] = molecular target: T4, Calcium/calmodulin-dependent protein kinase type IV (Homo sapiens); settings: at 1 µM
# [16] = molecular target: T5, Serine/threonine-protein kinase Chk1 (Homo sapiens) (UniProt O14757); settings: at 0.1 µM
# T5 sequence (whole entry): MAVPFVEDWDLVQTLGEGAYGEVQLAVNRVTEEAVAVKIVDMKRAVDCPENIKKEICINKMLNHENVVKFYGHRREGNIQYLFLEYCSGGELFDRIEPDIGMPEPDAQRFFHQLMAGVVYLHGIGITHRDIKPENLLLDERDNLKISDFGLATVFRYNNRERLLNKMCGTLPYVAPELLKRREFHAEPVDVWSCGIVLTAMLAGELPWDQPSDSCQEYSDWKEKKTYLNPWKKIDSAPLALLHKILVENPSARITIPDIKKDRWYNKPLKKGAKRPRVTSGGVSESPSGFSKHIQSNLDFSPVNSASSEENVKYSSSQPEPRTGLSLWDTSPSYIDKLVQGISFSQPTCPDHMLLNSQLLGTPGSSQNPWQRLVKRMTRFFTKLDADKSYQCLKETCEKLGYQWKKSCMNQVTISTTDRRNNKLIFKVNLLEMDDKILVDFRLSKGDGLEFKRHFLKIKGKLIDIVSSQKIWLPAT
# [17] = molecular target: T5, Serine/threonine-protein kinase Chk1 (Homo sapiens); settings: at 1 µM
# [18] = molecular target: Serine/threonine-protein kinase Chk2 (Homo sapiens) (UniProt O96017); settings: at 0.1 µM
# Chain of Serine/threonine-protein kinase Chk2 (Homo sapiens) (O96017 whole entry): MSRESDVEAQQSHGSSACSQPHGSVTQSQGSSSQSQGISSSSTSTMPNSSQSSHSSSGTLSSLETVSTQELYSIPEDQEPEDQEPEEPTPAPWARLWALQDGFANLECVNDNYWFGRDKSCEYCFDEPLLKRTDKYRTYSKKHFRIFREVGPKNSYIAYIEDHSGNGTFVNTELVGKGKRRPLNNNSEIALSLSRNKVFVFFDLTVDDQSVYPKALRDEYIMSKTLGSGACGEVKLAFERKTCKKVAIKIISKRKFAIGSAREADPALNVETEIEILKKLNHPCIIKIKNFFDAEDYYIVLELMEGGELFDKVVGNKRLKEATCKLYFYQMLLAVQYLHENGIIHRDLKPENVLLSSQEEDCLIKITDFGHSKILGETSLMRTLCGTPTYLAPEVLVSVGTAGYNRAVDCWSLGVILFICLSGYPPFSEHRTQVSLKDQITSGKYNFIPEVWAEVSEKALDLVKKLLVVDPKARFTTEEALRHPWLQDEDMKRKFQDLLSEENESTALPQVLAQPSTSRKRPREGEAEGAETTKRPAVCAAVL
# [19] = molecular target: Serine/threonine-protein kinase Chk2 (Homo sapiens) (UniProt O96017); settings: at 1 µM
# [20] = molecular target: Death-associated protein kinase 1 (Homo sapiens) (UniProt P53355); settings: at 0.1 µM;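 further: reported figure is the mean inhibition of DAPK1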
# Chain of Death-associated protein kinase 1 (Homo sapiens) (P53355 whole entry, looked up): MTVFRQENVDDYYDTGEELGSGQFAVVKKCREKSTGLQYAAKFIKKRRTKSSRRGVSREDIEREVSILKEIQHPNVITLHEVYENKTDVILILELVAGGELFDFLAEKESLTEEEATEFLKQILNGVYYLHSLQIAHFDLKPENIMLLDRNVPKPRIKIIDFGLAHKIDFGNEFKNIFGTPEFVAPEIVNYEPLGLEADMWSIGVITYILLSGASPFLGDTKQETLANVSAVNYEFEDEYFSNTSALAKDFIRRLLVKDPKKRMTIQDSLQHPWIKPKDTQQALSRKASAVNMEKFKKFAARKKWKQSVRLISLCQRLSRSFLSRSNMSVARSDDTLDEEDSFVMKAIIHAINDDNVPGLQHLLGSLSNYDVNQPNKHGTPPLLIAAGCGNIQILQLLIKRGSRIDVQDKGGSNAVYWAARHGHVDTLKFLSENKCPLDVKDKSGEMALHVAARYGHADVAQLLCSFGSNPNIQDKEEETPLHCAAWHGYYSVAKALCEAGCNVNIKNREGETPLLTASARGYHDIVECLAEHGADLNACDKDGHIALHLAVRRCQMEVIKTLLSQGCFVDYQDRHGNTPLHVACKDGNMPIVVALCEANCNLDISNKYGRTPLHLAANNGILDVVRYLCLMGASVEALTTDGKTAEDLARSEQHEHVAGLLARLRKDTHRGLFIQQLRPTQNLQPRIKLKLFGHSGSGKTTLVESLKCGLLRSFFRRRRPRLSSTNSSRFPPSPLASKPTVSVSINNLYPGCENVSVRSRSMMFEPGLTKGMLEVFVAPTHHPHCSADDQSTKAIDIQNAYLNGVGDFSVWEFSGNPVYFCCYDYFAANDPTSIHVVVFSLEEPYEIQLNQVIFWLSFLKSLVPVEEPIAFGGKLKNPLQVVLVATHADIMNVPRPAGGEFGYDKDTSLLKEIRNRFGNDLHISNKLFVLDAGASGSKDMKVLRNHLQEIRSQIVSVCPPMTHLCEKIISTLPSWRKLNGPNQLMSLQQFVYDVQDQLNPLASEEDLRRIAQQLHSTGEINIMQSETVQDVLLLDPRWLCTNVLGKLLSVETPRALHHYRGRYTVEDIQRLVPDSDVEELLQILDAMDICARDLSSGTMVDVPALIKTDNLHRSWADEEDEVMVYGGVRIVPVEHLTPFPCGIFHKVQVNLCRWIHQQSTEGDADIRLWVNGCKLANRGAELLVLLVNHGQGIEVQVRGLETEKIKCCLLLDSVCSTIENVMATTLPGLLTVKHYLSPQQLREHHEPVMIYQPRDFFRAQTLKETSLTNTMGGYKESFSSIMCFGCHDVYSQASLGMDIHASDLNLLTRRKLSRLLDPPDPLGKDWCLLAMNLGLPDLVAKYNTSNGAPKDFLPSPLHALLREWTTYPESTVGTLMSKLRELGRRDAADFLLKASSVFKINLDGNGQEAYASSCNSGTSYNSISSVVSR
# Chain of 5'-AMP-activated protein kinase catalytic subunit alpha-2 (Homo sapiens) (P54646 whole entry, looked up): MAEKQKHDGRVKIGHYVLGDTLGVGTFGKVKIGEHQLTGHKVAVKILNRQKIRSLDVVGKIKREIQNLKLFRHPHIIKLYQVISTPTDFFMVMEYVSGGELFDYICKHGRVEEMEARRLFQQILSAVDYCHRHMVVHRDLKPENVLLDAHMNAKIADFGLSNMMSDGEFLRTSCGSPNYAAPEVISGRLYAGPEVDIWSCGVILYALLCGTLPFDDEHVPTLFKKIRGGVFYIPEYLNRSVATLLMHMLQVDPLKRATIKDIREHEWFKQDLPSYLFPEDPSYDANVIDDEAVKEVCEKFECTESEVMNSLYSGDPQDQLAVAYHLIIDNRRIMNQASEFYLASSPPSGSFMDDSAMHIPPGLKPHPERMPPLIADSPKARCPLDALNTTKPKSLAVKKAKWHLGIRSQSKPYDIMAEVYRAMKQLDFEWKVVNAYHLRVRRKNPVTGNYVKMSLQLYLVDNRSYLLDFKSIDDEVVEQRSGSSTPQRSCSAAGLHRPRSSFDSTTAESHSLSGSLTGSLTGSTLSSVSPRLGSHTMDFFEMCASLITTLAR
Compound,inhibition [1],inhibition [2],inhibition [3],inhibition [4],inhibition [5],inhibition [6],inhibition [7],inhibition [8],inhibition [9],inhibition [10],inhibition [11],inhibition [12],inhibition [13],inhibition [14],inhibition [15],inhibition [16],inhibition [17],inhibition [18],inhibition [19],inhibition [20]
NS(=O)(=O)c1ccc(Nc2ncc(-c3ccccc3)o2)cc1,9.24%,10.7%,37.2%,1.52%,15.3%,2.58%,17%,0.42%,0.85%,4.27%,4.77%,2.92%,7.79%,-0.86%,-0.71%,0.75%,7.56%,1.94%,3.97%,3.79%
CC(=O)Nc1cccc(C#Cc2cncnc2Nc2ccc(OCc3cccc(F)c3)c(Cl)c2)c1,2.19%,1.95%,7.23%,2.55%,1.82%,1.34%,0.36%,2.97%,3.77%,4.42%,4.52%,4.28%,3.37%,1.57%,3.24%,-1.89%,-3.6%,-2.67%,-1.77%,-6.34%
Nc1nc(-c2cccc(Cl)c2)c(-c2ccc3ncccc3n2)s1,3.28%,-2.86%,5.81%,0.2%,1.68%,1.95%,4.51%,-0.44%,0.6%,3.5%,2.48%,2.83%,3.46%,-2.8%,-4.36%,9.85%,12.6%,10.1%,12.7%,12%
CCN1CCC(CC(=O)Nc2n[nH]c3nnc(-c4cccc(F)c4F)cc23)CC1,5.17%,-1.66%,1.56%,-0.52%,3.84%,2.07%,-0.1%,1.6%,-1.42%,3.17%,-0.76%,2.44%,0.77%,2.76%,-0.58%,1.72%,-1.03%,1.92%,0.24%,3.62%
COc1ccc(-c2cc(-c3c[nH]nc3-c3ccccn3)ccn2)cc1,3.44%,-7.35%,2.48%,-0.01%,2.6%,2.08%,3.41%,0.05%,-1.05%,4.66%,6.7%,3.82%,3.97%,-2.15%,-3.38%,3.08%,6.57%,3.42%,4.49%,5.21%
[O-][S+]1CCN(Cc2ccc(-c3ccc4ncnc(Nc5ccc(OCc6cccc(F)c6)c(Cl)c5)c4c3)o2)CC1,5.75%,0.9%,3.1%,1.17%,3.09%,3.06%,4.57%,0.83%,1.18%,3.06%,0.16%,2.62%,3.95%,0.28%,2.28%,7.38%,10.6%,1.91%,3.16%,6.57%
COc1cc(N2CCN(C(C)C)CC2)ccc1Nc1nc(Nc2ccc(F)cc2C(N)=O)c2cc[nH]c2n1,13.2%,66.6%,85%,2.21%,-0.11%,0.22%,1.71%,10.9%,52.8%,9.8%,53.3%,29%,75.1%,4.5%,29.3%,3.09%,27.8%,49.6%,79.1%,5.07%
Cc1cccc2c1NC(=O)/C2=N\Nc1ccc(S(N)(=O)=O)cc1,4.04%,4.52%,19%,1.12%,3.16%,0.94%,4.49%,0.23%,1.75%,4.56%,3.33%,3.36%,3.56%,0.62%,1.1%,0.95%,5.04%,1.68%,2.64%,3.69%
CC(C)COC(=O)c1ccc2c(c1)/C(=C/Nc1ccc(S(N)(=O)=O)cc1)C(=O)N2,36.3%,29.6%,75.6%,5.38%,38%,10.1%,50.1%,1.82%,7.89%,0.26%,17.5%,4.43%,36.7%,1.85%,3.51%,0.91%,18.1%,-0.46%,13.5%,-2.01%
CNC(=O)c1cccc(C#Cc2cncnc2Nc2ccc(OCc3cccc(F)c3)c(Cl)c2)c1,1.89%,0.54%,8.68%,-0.7%,2.56%,1.59%,4.03%,-1.04%,-0.89%,1.34%,1.97%,0.91%,1.19%,-0.97%,-3.36%,-1.85%,-0.79%,0.62%,2.35%,-1.4%
CCn1c(-c2nonc2N)nc2c(C#CC(C)(C)O)ncc(OC3CCNCC3)c21,43.3%,6.16%,42.9%,1.45%,10.5%,2.8%,19.2%,1.83%,8.97%,3.85%,5.73%,4.43%,8.15%,1.96%,6.84%,2%,4.29%,2.65%,7.53%,4.3%
CNC(=O)c1cncc(/C=C/c2ccccc2Cl)c1,-0.38%,4.61%,4.26%,0.56%,8.62%,0.31%,8.91%,0.88%,-1.08%,1.53%,1.63%,-0.13%,-0.98%,-3.66%,-4.17%,1.43%,3.35%,-0.6%,1.77%,2.15%
CCn1c(-c2nonc2N)nc2cnc(Oc3cccc(NC(=O)c4ccc(N(C)C)cc4)c3)cc21,10.1%,3.21%,18.7%,1.7%,3.54%,2.26%,2.76%,0.25%,2.17%,0.79%,5.87%,1.23%,17.3%,0.01%,1.14%,0.31%,5.78%,1.31%,8.31%,1.42%

# From ChEMBL document CHEMBL1961873, “Compounds: GSK PKIS; Assays: Nanosyn kinase panel” (2012)
